Only some compounds are listed: those with a hit (about 14% of all), similar ones and a draw of the others.
HCMV inh – qHTS Assay for inhibitors of the human cytomegalovirus (HCMV); HFF cells, HCMV-luciferase reporter, 72 h; active compounds read low; AID 1259415, 2018; activity change, negative = inhibition, % at 57.5 µM; actives 4.5% (n = 410,000); in the data active means activity change below about -60%; inconclusive means no clear call, values can overlap the other calls; inactive means above about -39%
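Compounds were evaluated in HFFs infected with an HCMV luciferase reporter virus (MOI 1 PFU/cell). Luciferase in lysates collected 72 h post infection served as the replication measure.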
Pf growth 48h – Primary qHTS for delayed death inhibitors of the malarial parasite plastid, 48 hour incubation; P. falciparum luciferase growth in erythrocytes, 48 h; Potency, µM (titrated, usually from 28.7 µM), without a hit: at the top dose activity change, negative = inhibition, actives largely listed as inhibitors; AID 504832, 2011; actives 5.9% (n = 310,000); further: potency means the concentration at half of the fitted maximal effect
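Read-out is firefly luciferase luminescence from an integrated reporter in P. falciparum, so falling signal marks reduced parasite growth. Infected erythrocytes were at 2% hematocrit and 0.1% parasitemia (final) in Albumax-supplemented RPMI 1640.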
Giardia FBPA inh – qHTS Assay for Inhibitors of Fructose-1,6-bisphosphate Aldolase from Giardia Lamblia | A8B2U2 | purified Giardia FBPA | Potency, µM (highest dose often 59.6 µM), without a hit: at the highest dose activity, negative = inhibition, usual class: inhibitors | actives 0.71% (n = 290,000) | AID 2451, 2010; further: potency means the concentration at half of the fitted maximal effect; nearly all actives have a fitted effect of over 55% in size
Target sequence (A8B2U2 whole entry, looked up): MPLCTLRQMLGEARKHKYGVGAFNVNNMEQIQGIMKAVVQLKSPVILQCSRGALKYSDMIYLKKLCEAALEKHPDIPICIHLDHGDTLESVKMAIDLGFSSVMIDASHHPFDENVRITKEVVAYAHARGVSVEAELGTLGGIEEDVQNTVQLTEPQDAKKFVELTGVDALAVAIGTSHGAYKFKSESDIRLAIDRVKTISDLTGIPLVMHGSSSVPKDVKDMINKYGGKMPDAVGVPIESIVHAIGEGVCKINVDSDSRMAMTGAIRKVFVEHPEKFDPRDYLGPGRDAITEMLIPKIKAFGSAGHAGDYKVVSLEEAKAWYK
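40 nM FBPA preincubated 10 min at RT with compound (up to 57.5 uM final), then substrate plus GAPDH/TPI/NAD/arsenate coupling and diaphorase/resazurin added. Fluorescence read after 20 min at RT, 525/598 nm.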
Pf growth 96h – Primary qHTS for delayed death inhibitors of the malarial parasite plastid, 96 hour incubation; P. falciparum luciferase reporter growth, 96 h; Potency, µM (highest dose often 28.7 µM), for inactives: top-dose activity change, negative = inhibition, usual class: inhibitors; actives 6.9% (n = 320,000); further: potency means the concentration at half of the fitted maximal effect
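Readout is luminescence from an integrated firefly luciferase in P. falciparum. Red cells, 2% hematocrit and 0.05% parasitemia final, were cultured with compound through two parasite generations (96 hours) at 37 C, 5% CO2.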
Sm TGR inh – qHTS Assay for the Inhibitors of Schistosoma Mansoni Peroxiredoxins | Schistosoma mansoni thioredoxin glutathione reductase (TGR), Q962Y6 | purified TGR, DTNB reduction, TNB absorbance 405 nm | Potency, µM (series often up to 114 µM), inactives show top-dose activity change, negative = inhibition, usual class: inhibitors | actives 3% (n = 360,000) | AID 485364, 2010; further: potency means the concentration at half of the fitted maximal effect; nearly all actives have a fitted effect of over 60% in size
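TGR 20 nM + NADPH 100 uM (dispensed conc.), cpd preinc 15 min RT; start with NADPH (500 uM addition) then DTNB (15 mM addition). Kinetic TNB absorbance, 405 nm filter. Four-parameter Hill fit across titration.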
An asterisk follows results filed as active; i = inactive; u = inconclusive; x = no result given; ! = not active in a repeat; [ ] = another dose, or the depositor's remark. Unless noted, the call rests on the fitted dose curve; in most records, active means well fitted curve in the direction sought with a large enough effect; inconclusive means small, poorly fitted or top-dose-only effect, or another doubt; inactive means no such curve, though single readings can be large; an effect the other way counts as inactive or inconclusive. On the % scale 0 is the no-effect control and ±100 the full control effect.

SMILES | HCMV inh | Pf growth 48h | Giardia FBPA inh | Pf growth 96h | Sm TGR inh
CC(C)C[C@H](NC(=O)[C@H](Cc1c[nH]c2ccccc12)NC(=O)[C@H](CCCCN)NC(=O)CNC(=O)[C@H](CC(C)C)NC(=O)[C@H](CO)NC(=O)[C@@H](N)Cc1cnc[nH]1)C(=O)NCC(=O)N[C@@H](Cc1cnc[nH]1)C(=O)N1CCC[C@H]1C(=O)N[C@@H](CC(=O)O)C(=O)N[C@@H](CCCCN)C(=O)N[C@@H](Cc1ccccc1)C(=O)O | x | x | 0% | x | x
O=C(NCc1ccco1)c1cc(-c2cccs2)on1 | 38 | 337% | 3% | -26% | -15%
Cc1sc(NC(=O)CN(Cc2ccc(F)cc2)C(=O)C(C)(C)C)c(C(N)=O)c1C | -11 | -23% | 6% | 7.4µM* | -2%
COc1ccc(OCc2cc(C(=O)NC(C)Cn3cncn3)no2)c(Cl)c1 (centres undefined) | 82 | 15% | x | 1% | -14%
COc1cc(NCc2ccccc2O)c2ncccc2c1 | 18 | u | -20% | u | -2%
CC(Oc1ccccc1F)C(=O)Nc1ccc2ccccc2c1 (centres undefined) | -77* | 74% | -7% | 67% | 5%
Cn1cc(C(=O)C(=O)N2CCc3ccccc32)c2ccccc21 | 30 | 76% | x | 12% | 0%
COc1ccccc1OCC(=O)Nc1cc(S(=O)(=O)N2CCOCC2)ccc1N1CCCCC1 | -18 | x | x | x | x
CCN1CCN(Cc2c(O)ccc3oc(C)c(C(=O)Nc4ccc(OC)cc4)c23)CC1 | -6 | x | x | x | 9%
CCC(C)NC(=O)c1ccc(Cl)c(S(=O)(=O)Nc2ccccc2N2CCOCC2)c1 (centres undefined) | -17 | u | x | u | 0%
COc1ccccc1CNC(=O)C1CCC(CNS(=O)(=O)c2ccc(C)cc2)CC1 (centres undefined) | -5 | u | 8% | 7.4µM* | 5%
CC(=O)N(C[C@@H](O)CO)c1c(I)c(C(=O)NC[C@@H](O)CO)c(I)c(C(=O)NC[C@@H](O)CO)c1I | x | x | -1%[21.7 µM] | x | x
CC(Sc1ccc(Cl)cc1)C(=O)NNC(=O)c1ccco1 (centres undefined) | -5 | x | x | x | x
O=C(CCCN1CCN2CCCC2C1)c1ccc(F)cc1 (centres undefined) | x | -8% | x | -1% | x
Cc1ccc(C(=O)N2CCN(c3nc4ccccc4n3C)CC2)cc1 | -62* | u | -5% | 9% | -10%
CNS(=O)(=O)c1cc(-c2nnc(Nc3cc(C)ccc3C)c3ccccc23)ccc1C | -78* | x | x | x | 1%
O=C(Cc1ccccc1)Nc1nc(=O)c2ccccc2s1 | -2 | 52% | x | 71% | 21%
C=CCn1cc(C(=O)NCc2ccc3c(c2)OCO3)c(=O)c2cc(S(=O)(=O)N(CC)CC)ccc21 | -5 | 12µM* | -1% | u | 13%
CCN(CC(=O)Nc1c(F)cccc1F)C(=O)Cc1sc(C)nc1-c1ccc(F)cc1 | -31 | u | x | 3% | -1%
CCCN(CCC)c1nc2ccccc2n2c(C)nnc12 | -21 | 0% | 2% | -22%[5.75 µM] | 7%
COc1ccc(Cn2c(C(=O)O)c(CNCCc3ccccc3Cl)c3ccc(C)cc32)cc1 | -105* | x | x | x | 4%
Nc1nnnn1/N=C/c1ccc(O)cc1 | 75 | x | 5% | 2.1µM* | -10%
CCN(CC(=O)NCc1ccc(F)cc1)C(=O)c1oc2ccccc2c1C | -35 | u | -8% | 17% | -6%
O=C(Nc1ccc(N2CCCC2)cc1)c1ccc(Br)o1 | 106 | u | -19% | u | 0%
COc1ccccc1NS(=O)(=O)c1cc(NC(=O)Nc2cccc(C)c2)ccc1N1CCCCC1 | 2 | 3.7µM* | -4% | 3.7µM* | -1%
SMILES | HCMV inh | Pf growth 48h | Giardia FBPA inh | Pf growth 96h | Sm TGR inh
COc1ccc(CCN2CC(C(=O)NCc3nc(C)c(C)s3)CCC2=O)cc1 (centres undefined) | -2 | -18% | 1% | u | 5%
COc1ccc(NC(=O)CC2C(=O)N(c3cccc(OC)c3)C(=O)N2Cc2ccco2)cc1 (centres undefined) | -2 | -4% | -2% | 9.3µM* | 45µM*
COc1cc(CCC(=O)Nc2cc(Cl)ccc2N2CCN(C)CC2)cc(OC)c1OC | 10 | 12µM* | 0% | x | -3%
O=C(N/N=C/c1ccc([N+](=O)[O-])s1)C(O)c1ccccc1 (centres undefined) | -91* | 4.7µM* | u | 2.3µM* | 32µM*
COc1ccc(O)c(C(=O)c2cc(C#N)c(=O)n(-c3c(C)n(C)n(-c4ccccc4)c3=O)c2)c1 | -9 | u | -16% | 9.3µM* | -24%
COc1ccc(N(CC(=O)NCc2ccco2)S(C)(=O)=O)c(OC)c1 | 22 | 2% | -2% | i | -18%
CC1(C)Cc2ccccc2C(/C(=N\Nc2cccc(Cl)c2)C(N)=O)=N1 | -102* | 5.9µM* | 1% | 9% | 0%
COc1cccc(C(=O)N2CCCC(c3nc(-c4cccs4)no3)C2)c1 (centres undefined) | -103* | 12% | 5% | 9.3µM* | 5%
Cc1ccc2c(c1)CC(C)N2S(=O)(=O)c1nnc(NC(=O)CC(C)C)s1 (centres undefined) | -12 | u | x | 90% | -12%
COc1ccc(C2OC(=O)Cc3cc(OC)c(OC)cc32)cc1 (centres undefined) | -19 | 6% | 5% | 4% | -7%
COc1ccc([C@H]2/C=C\CN(C(=O)C3CC3)[C@@H](C)C(=O)N2Cc2ccc(F)cc2)cc1 | -1 | x | x | x | x
CN(C)CCCN(C(=O)c1ccc(S(=O)(=O)N2CCc3ccccc3C2)cc1)c1nc2ccc(F)cc2s1 | 14 | 13µM* | -17% | u | -1%
Cc1cc(NC(=O)c2ccc(Br)o2)ccc1NC(=O)c1ccco1 | -89* | -10% | -1% | u | -4%
NS(=O)(=O)c1ccc(Nc2nc(-c3ccc(F)cc3)cs2)cc1 | -27 | 30% | -6% | -16% | 7%
Cc1ccc(-n2cc(CNC(C)Cc3cnccn3)c(-c3cccc(C)c3)n2)cc1 (centres undefined) | -35 | 3.3µM* | 1% | 21% | 5%
COc1ccc(N(CC(=O)NCc2ccco2)S(=O)(=O)c2ccccc2)cc1 | 13 | -11% | 1% | 6.6µM* | 2%
COc1ccc(C)cc1NC(=O)CN(C)S(=O)(=O)c1ccc2c(c1)CC(C)N2C(C)=O (centres undefined) | -21 | -22% | x | 7.4µM* | 0%
O=C(CN1C(=O)c2ccccc2S1(=O)=O)Nc1ccon1 | -16 | 13% | x | -11% | 0%
CC(=O)c1ccc(N/N=C(/C(N)=O)C2=NC(C)(C)Cc3ccccc32)cc1 | u | u | 0% | 5% | -1%
Cc1noc(C)c1CSCC(=O)N1CCN(c2ccc(F)cc2)CC1 | -60* | -4% | 1% | 8% | -8%
COc1ccccc1CNC(=O)C(CC(C)C)NC(=O)C1CCC(C)CC1 (centres undefined) | 4 | x | -3% | 13µM* | 1%

Screening data as filed in PubChem.
